Data taken from PubChem BioAssay (EPA / NIEHS).
Results filed as inconclusive are left out. A structure can be active in one record and inactive in another. Active and inactive are the calls of the source. How the source made its calls, unless noted: active means hit-call score of the fitted dose curve at least 0.9, where 1 is the maximum; inconclusive means response in the unintended direction; inactive means score below 0.9.

target: rat Thyrotropin Releasing Hormone Receptor (TRH), Trhr (gene 25570) (UniProt Q01717); assay: NVS_GPCR_rTRH: NovaScreen (NVS) G Protein-Coupled Receptor Assay for rat Thyrotropin Releasing Hormone Receptor (TRH) (AID 2283329);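 further: hit means lower bound tracer signal versus DMSO baseline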
How it was run: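 Rat forebrain membrane prep, radioligand displacement, filter scintillation readout at 4 h. Single conc 25 uM, duplicate; actives retested as concentration series. DMSO = negative control/baseline.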

Sequence of rat Thyrotropin Releasing Hormone Receptor (TRH), Trhr (gene 25570) (Q01717 whole entry, looked up): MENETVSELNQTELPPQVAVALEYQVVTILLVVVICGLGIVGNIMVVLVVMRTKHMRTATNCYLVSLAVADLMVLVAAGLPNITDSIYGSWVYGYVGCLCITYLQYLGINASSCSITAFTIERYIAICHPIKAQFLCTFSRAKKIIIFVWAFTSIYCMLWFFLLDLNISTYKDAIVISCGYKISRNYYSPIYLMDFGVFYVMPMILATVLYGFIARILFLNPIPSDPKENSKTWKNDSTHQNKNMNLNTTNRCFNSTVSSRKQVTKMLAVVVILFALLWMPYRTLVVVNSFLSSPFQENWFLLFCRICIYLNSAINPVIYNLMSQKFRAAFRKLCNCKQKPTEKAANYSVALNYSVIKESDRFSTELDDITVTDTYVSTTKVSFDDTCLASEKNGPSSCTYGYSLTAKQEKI

**Q.** With `CC(=O)[C@@]1(O)CC[C@H]2[C@@H]3CCC4=CC(=O)CC[C@]4(C)[C@H]3CC[C@@]21C` as the compound, how does the outcome read?
**A.** inactive

**Q.** How did the outcome turn out when `O=C1CCCCC1` was run?
**A.** inactive

**Q.** With `O=[Si]=O` as the compound, how does the outcome read?
**A.** inactive

**Q.** `Cc1cc(Cc2ccc(N)c(C)c2)ccc1N` was tested. Which outcome did it give?
**A.** inactive

**Q.** With `C#CC(O)C(CC)CCCC` (configuration not stated) as the compound, how does the outcome read?
**A.** inactive

**Q.** `O=C(O)CN(CC(=O)O)CC(=O)O` was tested. Which AC50 did it give?
**A.** 5.7 µM (active)

**Q.** Which outcome does the source give for `CCCCc1nc2cccnc2n1Cc1ccc(-c2ccccc2-c2nnn[nH]2)cc1` here?
**A.** inactive

**Q.** For `CS(=O)(=O)c1ccc([C@@H](C[C@H]2CCC(=O)C2)C(=O)Nc2cnccn2)cc1Cl`, which outcome is on record?
**A.** inactive

target: human Peripheral-type Benzodiazepine Receptor (PBR), TSPO (gene 706) (UniProt P30536); assay: NVS_MP_hPBR: NovaScreen (NVS) Membrane Protein Assay for human Peripheral-type Benzodiazepine Receptor (PBR) (AID 2283331);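 further: hits reduce radioligand binding relative to DMSO baseline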
How it was run: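 Human colonic cell membranes were incubated with test chemical for 1 hour; radioligand binding was measured by filter-based scintillation counting. Primary screen ran in duplicate at 25 uM, with actives followed in concentration series; loss of signal versus DMSO baseline.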

Sequence of human Peripheral-type Benzodiazepine Receptor (PBR), TSPO (gene 706) (P30536 whole entry, looked up): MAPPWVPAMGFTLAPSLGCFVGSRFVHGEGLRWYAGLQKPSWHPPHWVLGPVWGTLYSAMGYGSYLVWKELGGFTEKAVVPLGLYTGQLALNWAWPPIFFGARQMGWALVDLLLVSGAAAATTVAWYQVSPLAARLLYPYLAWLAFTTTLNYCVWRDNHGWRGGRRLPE

**Q.** `Cc1cc(Cc2ccc(N)c(C)c2)ccc1N` was tested. Which outcome did it give?
**A.** inactive

**Q.** `CC(C)(O)c1ccc(CNC(=O)c2cccnc2Oc2ccc(F)cc2)cc1` was tested. Which AC50 did it give?
**A.** 8.65 µM (active)

**Q.** For `CC(COCC(C)OC(=O)c1ccccc1)OC(=O)c1ccccc1` (configuration not stated), which outcome is on record?
**A.** inactive

**Q.** `O=C(N[C@@H](c1ccccc1)[C@@H]1CCCCN1)c1cccc(C(F)(F)F)c1Cl` was tested. Which AC50 did it give?
**A.** 17.9 µM (active)

**Q.** With `CCCCCCC(CCCCCCCCCCC(=O)OCC(COC(C)=O)OC(C)=O)OC(C)=O` (configuration not stated) as the compound, how does the outcome read?
**A.** inactive

**Q.** For `CCN(CC)CCOc1ccc(C(=C(Cl)c2ccccc2)c2ccccc2)cc1`, which AC50 is on record?
**A.** 0.672 µM (active)

**Q.** What about the outcome of the same compound?
**A.** inactive

**Q.** Which outcome does the source give for `Oc1ccc(O)cc1` here?
**A.** inactive

target: Voltage-gated inwardly rectifying potassium channel KCNH2 (Homo sapiens) (UniProt Q12809); assay: NVS_IC_hKhERGCh: NovaScreen (NVS) Ion Channel Assay for human Potassium Channel ERG (KhERGCh) (AID 2283333)
How it was run: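 Cell-free radioligand competition binding on hERG protein extracted from CHO cells, read by filter-based scintillation counting 0.75 h after dosing. Primary screen at 25 uM in duplicate, actives followed in concentration series. Signal loss fitted versus DMSO.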

Sequence of Voltage-gated inwardly rectifying potassium channel KCNH2 (Homo sapiens) (Q12809 whole entry, looked up): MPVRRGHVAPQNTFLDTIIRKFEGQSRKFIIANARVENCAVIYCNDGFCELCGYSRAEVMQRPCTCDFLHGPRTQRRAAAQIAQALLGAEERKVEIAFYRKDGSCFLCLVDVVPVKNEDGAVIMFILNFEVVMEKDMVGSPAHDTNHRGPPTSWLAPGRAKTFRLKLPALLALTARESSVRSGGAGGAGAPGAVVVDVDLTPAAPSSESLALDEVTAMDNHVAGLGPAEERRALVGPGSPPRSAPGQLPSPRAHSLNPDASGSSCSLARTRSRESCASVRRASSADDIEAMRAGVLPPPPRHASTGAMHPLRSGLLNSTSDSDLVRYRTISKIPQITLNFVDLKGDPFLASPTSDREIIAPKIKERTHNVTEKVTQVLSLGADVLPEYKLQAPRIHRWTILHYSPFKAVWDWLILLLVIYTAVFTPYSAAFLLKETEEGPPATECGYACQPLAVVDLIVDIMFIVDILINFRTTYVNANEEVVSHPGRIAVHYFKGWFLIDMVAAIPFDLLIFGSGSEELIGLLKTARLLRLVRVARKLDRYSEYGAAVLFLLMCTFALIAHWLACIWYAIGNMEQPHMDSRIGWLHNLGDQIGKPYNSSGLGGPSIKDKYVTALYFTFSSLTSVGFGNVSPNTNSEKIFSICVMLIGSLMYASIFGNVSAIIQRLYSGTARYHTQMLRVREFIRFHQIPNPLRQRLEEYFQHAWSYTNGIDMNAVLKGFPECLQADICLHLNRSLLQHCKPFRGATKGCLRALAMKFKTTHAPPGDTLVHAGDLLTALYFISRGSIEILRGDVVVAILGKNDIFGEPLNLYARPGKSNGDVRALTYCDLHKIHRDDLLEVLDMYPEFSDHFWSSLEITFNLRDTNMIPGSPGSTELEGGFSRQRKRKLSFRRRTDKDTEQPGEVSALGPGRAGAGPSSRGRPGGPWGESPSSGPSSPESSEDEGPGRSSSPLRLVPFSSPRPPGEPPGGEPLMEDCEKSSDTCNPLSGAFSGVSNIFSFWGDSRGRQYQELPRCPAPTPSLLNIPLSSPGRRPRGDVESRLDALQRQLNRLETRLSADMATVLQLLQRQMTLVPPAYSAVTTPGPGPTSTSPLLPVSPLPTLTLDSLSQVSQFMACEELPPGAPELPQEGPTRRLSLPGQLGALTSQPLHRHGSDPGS

**Q.** `O=C(O)c1[nH]n(-c2ccc(S(=O)(=O)O)cc2)c(=O)c1N=Nc1ccc(S(=O)(=O)O)cc1` was tested. Which outcome did it give?
**A.** inactive

**Q.** For `CN(C)CCCN1c2ccccc2Sc2ccc(Cl)cc21`, which AC50 is on record?
**A.** 10.4 µM (active)

**Q.** `CSc1ccc(Oc2ccc(S(N)(=O)=O)cc2CN(C)C)cc1C` was tested. Which outcome did it give?
**A.** inactive

**Q.** With `Cn1cnc2c1c(=O)[nH]c(=O)n2C` as the compound, how does the outcome read?
**A.** inactive

**Q.** How did the AC50 turn out when `O=C(N[C@@H](c1ccccc1)[C@@H]1CCCCN1)c1cccc(C(F)(F)F)c1Cl` was run?
**A.** 32.9 µM (active)

**Q.** Which outcome does the source give for `CCCCCCC(CCCCCCCCCCC(=O)OCC(COC(C)=O)OC(C)=O)OC(C)=O` (configuration not stated) here?
**A.** inactive

**Q.** With `Cc1cc(SC2=C(O)C[C@@](CCc3ccc(N)cc3)(C(C)C)OC2=O)c(C(C)(C)C)cc1CO` as the compound, how does the outcome read?
**A.** inactive

**Q.** `COC(=O)[C@H]1[C@H]2C[C@@H]3c4[nH]c5cc(OC)ccc5c4CCN3C[C@H]2C[C@@H](OC(=O)c2cc(OC)c(OC)c(OC)c2)[C@@H]1OC` was tested. Which outcome did it give?
**A.** inactive

**Q.** `CN(C)C(=O)NC1(c2ccccc2)CCN(CCC[C@]2(c3ccc(Cl)c(Cl)c3)CCCN(C(=O)c3ccccc3)C2)CC1` was tested. Which AC50 did it give?
**A.** 1.24 µM (active)

target: Glutamate receptor ionotropic, kainate 1 (Rattus norvegicus) (UniProt P22756); assay: NVS_IC_rKAR: NovaScreen (NVS) Ion Channel Assay for rat Kainic Acid Receptors (KAR) (AID 2283334; active means hit-call score of the fitted dose curve at least 0.9, where 1 is the maximum; inactive means score below 0.9)
How it was run: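 Radioligand displacement binding using rat forebrain membranes, 1 h incubation, filter-based scintillation counting. Screened in duplicate at 25 uM, with actives retested in concentration-response up to 50 uM; fitted against DMSO.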

Sequence of Glutamate receptor ionotropic, kainate 1 (Rattus norvegicus) (P22756 whole entry, looked up): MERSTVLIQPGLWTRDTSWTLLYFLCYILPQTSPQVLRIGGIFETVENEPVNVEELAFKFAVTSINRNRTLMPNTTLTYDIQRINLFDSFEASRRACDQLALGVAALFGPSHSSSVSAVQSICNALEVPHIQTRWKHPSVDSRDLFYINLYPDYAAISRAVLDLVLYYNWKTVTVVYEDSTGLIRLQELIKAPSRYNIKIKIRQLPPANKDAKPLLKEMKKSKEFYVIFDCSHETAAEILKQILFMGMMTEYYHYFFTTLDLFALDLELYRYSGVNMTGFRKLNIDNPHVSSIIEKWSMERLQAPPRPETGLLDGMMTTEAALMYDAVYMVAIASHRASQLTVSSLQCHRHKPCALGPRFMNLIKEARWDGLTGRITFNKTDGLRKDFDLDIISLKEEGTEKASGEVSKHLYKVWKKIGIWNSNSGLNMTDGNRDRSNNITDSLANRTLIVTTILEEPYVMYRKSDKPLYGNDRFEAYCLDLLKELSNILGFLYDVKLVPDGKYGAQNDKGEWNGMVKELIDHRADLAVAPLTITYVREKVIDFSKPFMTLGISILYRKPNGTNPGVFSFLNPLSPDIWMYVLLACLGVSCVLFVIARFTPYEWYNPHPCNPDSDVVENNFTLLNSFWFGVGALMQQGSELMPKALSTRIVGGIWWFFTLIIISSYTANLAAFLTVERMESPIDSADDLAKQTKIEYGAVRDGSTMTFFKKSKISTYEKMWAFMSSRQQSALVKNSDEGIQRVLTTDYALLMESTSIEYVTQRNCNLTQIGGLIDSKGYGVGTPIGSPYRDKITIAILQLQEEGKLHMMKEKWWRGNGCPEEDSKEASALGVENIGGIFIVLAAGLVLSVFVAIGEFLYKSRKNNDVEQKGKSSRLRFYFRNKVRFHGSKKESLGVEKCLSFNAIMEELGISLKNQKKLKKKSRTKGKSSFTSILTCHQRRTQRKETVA

**Q.** How did the outcome turn out when `O=C(Oc1ccccc1)c1cccc(C(=O)Oc2ccccc2)c1` was run?
**A.** inactive

**Q.** `CCC(C)N(C)C(=O)c1cc2ccccc2c(-c2ccccc2Cl)n1` (configuration not stated) was tested. Which outcome did it give?
**A.** inactive

**Q.** How did the outcome turn out when `COC(=O)CCC(=O)OC` was run?
**A.** inactive

**Q.** With `CC(C)COC(=O)CCCCC(=O)OCC(C)C` as the compound, how does the outcome read?
**A.** inactive

target: rat Peripheral-type Benzodiazepine Receptor (PBR), Tspo (gene 24230) (UniProt P16257); assay: NVS_MP_rPBR: NovaScreen (NVS) Membrane Protein Assay for rat Peripheral-type Benzodiazepine Receptor (PBR) (AID 2283335)
How it was run: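 Radioligand displacement, rat kidney membrane prep, 1 h exposure, filter-based scintillation read; DMSO baseline, loss-of-signal scored. Primary screen at 25 uM in duplicate, actives followed up in concentration series.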

Sequence of rat Peripheral-type Benzodiazepine Receptor (PBR), Tspo (gene 24230) (P16257 whole entry, looked up): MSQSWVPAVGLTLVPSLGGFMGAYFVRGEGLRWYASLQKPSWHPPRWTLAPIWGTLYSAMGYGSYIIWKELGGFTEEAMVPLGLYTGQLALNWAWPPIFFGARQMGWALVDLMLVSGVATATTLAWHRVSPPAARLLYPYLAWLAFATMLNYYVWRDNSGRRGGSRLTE

**Q.** With `Cc1ccc(-c2cc(C(F)(F)F)nn2-c2ccc(S(N)(=O)=O)cc2)cc1` as the compound, how does the outcome read?
**A.** inactive

**Q.** `CCc1nc(N)nc(N)c1-c1ccc(Cl)cc1` was tested. Which outcome did it give?
**A.** inactive

**Q.** Which outcome does the source give for `Cc1cc(Cc2ccc(N)c(C)c2)ccc1N` here?
**A.** inactive

**Q.** How did the AC50 turn out when `CC(C)(O)c1ccc(CNC(=O)c2cccnc2Oc2ccc(F)cc2)cc1` was run?
**A.** 4.31 µM (active)

**Q.** Which AC50 does the source give for `CC(COCC(C)OC(=O)c1ccccc1)OC(=O)c1ccccc1` (configuration not stated) here?
**A.** 17 µM (active)

**Q.** How did the AC50 turn out when `O=C(N[C@@H](c1ccccc1)[C@@H]1CCCCN1)c1cccc(C(F)(F)F)c1Cl` was run?
**A.** 25 µM (active)

**Q.** Which outcome does the source give for `Cc1cc(SC2=C(O)C[C@@](CCc3ccc(N)cc3)(C(C)C)OC2=O)c(C(C)(C)C)cc1CO` here?
**A.** inactive

**Q.** With `CCCCc1nc2cccnc2n1Cc1ccc(-c2ccccc2-c2nnn[nH]2)cc1` as the compound, how does the AC50 read?
**A.** 14.6 µM (active)

target: Small conductance calcium-activated potassium channel protein 1 (Rattus norvegicus) (UniProt P70606); assay: NVS_IC_rKCaCh: NovaScreen (NVS) Ion Channel Assay for rat Potassium Channel, Ca2+ Act., VI (KCaCh) (AID 2283336)
How it was run: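 Radioligand binding to rat forebrain membranes, cell-free, read 1 hour after dosing by filter-based scintillation counting. Compounds first run in duplicate at 25 uM, actives then in concentration series; loss of signal vs DMSO indicates displacement.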

Sequence of Small conductance calcium-activated potassium channel protein 1 (Rattus norvegicus) (P70606 whole entry, looked up): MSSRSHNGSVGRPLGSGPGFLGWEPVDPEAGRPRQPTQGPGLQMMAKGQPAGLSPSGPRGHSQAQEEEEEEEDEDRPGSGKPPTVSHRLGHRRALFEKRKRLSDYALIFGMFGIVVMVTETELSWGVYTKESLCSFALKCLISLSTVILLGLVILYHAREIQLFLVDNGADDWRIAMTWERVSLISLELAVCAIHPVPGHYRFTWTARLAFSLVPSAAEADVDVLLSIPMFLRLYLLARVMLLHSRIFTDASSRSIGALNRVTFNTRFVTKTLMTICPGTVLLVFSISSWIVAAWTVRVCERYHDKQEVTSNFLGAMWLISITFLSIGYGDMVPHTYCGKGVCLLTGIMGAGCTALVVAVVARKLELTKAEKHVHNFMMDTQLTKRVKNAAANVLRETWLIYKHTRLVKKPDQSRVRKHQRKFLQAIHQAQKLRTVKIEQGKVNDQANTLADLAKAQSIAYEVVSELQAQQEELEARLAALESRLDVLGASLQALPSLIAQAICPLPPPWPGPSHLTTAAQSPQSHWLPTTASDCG

**Q.** For `O=C1OC(c2ccc(O)cc2)(c2ccc(O)cc2)c2ccccc21`, which outcome is on record?
**A.** inactive

**Q.** How did the outcome turn out when `COc1ccc(OC(F)(F)F)cc1CN[C@H]1CCCN[C@H]1c1ccccc1` was run?
**A.** inactive

**Q.** `c1ccc2occc2c1` was tested. Which outcome did it give?
**A.** inactive

**Q.** How did the outcome turn out when `CN(C)C(=O)NC1(c2ccccc2)CCN(CCC[C@]2(c3ccc(Cl)c(Cl)c3)CCCN(C(=O)c3ccccc3)C2)CC1` was run?
**A.** inactive

target: bovine Gamma-Aminobutyric Acid Type A Receptor Agonist (GABAR Agonist), GABRA1 (gene 780973) (UniProt P08219); assay: NVS_LGIC_bGABAR_Agonist: NovaScreen (NVS) Ligand-Gated Ion Channel Assay for bovine Gamma-Aminobutyric Acid Type A Receptor Agonist (GABAR Agonist) (AID 2283338)
How it was run: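 Radioligand binding to bovine cerebellar membranes in agonist format, read by filter-based scintillation counting after 1 h. Primary screen in duplicate at 25 uM, with actives followed in concentration series. Gain of signal versus DMSO.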

Sequence of bovine Gamma-Aminobutyric Acid Type A Receptor Agonist (GABAR Agonist), GABRA1 (gene 780973) (P08219 whole entry, looked up): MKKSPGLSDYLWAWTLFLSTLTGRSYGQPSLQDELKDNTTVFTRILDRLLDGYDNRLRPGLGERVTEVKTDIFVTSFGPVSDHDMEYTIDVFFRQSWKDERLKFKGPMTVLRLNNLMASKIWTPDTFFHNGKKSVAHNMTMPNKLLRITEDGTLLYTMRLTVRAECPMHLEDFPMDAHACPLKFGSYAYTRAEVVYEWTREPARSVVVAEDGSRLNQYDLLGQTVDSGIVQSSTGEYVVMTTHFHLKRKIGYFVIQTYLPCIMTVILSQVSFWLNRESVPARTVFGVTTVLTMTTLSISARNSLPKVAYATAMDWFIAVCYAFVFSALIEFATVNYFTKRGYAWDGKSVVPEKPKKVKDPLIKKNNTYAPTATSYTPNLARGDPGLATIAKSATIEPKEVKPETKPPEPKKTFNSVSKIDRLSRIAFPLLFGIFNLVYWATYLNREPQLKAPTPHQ

**Q.** For `CCc1nc(N)nc(N)c1-c1ccc(Cl)cc1`, which AC50 is on record?
**A.** 8.29 µM (active)

**Q.** Which outcome does the source give for `N[C@@H](Cc1c[nH]c2ccccc12)C(=O)O` here?
**A.** inactive

**Q.** How did the outcome turn out when `CN(C)CCCN1c2ccccc2Sc2ccc(Cl)cc21` was run?
**A.** inactive

**Q.** Which AC50 does the source give for `CSc1ccc(Oc2ccc(S(N)(=O)=O)cc2CN(C)C)cc1C` here?
**A.** 38.8 µM (active)

**Q.** For `Cc1c(C)c2c(c(C)c1O)CCC(C)(COc1ccc(CC3SC(=O)NC3=O)cc1)O2` (configuration not stated), which outcome is on record?
**A.** inactive

**Q.** How did the outcome turn out when `CC(C)(C)c1ccccc1` was run?
**A.** inactive
